PubChem BioAssay AID1259421 (Broad Institute, 2018)
Values joined by “and” are separate entries in the source; they are usually repeats but may differ in a detail not shown here. Equal values may be shown once. Among all 6,400 compounds or so, about 610 (9.5%) were called active. No stated cut-off is given here; in the data, active means activity change below about -70%; inconclusive means no clear call, values can overlap the other calls; inactive means above that. The sample as a whole holds a higher share of actives than the screen did. Where a structure was tested more than once in an assay, its records may differ in their call.

assay: T. gondii ME49Luc in HeLa cells, luciferase assay, 72 h, no IFN-y (AID 1259421); conditions: stronger effect = lower value, concentration not given here

Compound | activity change, negative = inhibition
O=c1[nH]nc(Sc2ncc([N+](=O)[O-])s2)n1-c1ccc2c(c1)OCCO2 | 34.4% (inactive)
CC(C)(C)c1[nH]cnc1/C=c1\[nH]c(=O)/c(=C/c2ccccc2)[nH]c1=O | -85.5% (active)
COC(=O)C[C@H]1C(C)(C)C2(O)OC34CC2C(=O)[C@]1(C)C3CC[C@]1(C)C4=CC(=O)O[C@H]1c1ccoc1 (stereo partly specified) | -5.47% (inactive)
COc1cc(O)c2c(=O)c(OC)c(-c3ccc(OC)c(OC)c3)oc2c1 | 3.09% (inactive)
C=CC(=O)Nc1ccccc1 | -0.419% (inactive)
Nc1ncnc2c1ncn2[C@@H]1O[C@H](CO)[C@@H](O)[C@H]1O | 6.4% (inactive)
CCCCCCCCNC(C)C(O)c1ccc(SC(C)C)cc1 (stereo unspecified) | -84.8% (active) and -78% (active) and 18.5% (inactive)
Cc1ccc(/C(=C/CN2CCCC2)c2ccccn2)cc1 | -1.47% (inactive)
O=C(O)CCCN1C(=O)c2cccc3cccc(c23)C1=O | -5.26% (inactive)
Cc1nnsc1C(=O)Nc1ccc(-n2nc(C(F)(F)F)cc2C(F)(F)F)cc1 | -80% (active)
Cc1c(C)c2c(c(C)c1OC(=O)CCC(=O)O)CC[C@@](C)(CCC[C@H](C)CCC[C@H](C)CCCC(C)C)O2 | 19.4% (inactive)
C[C@H]1CC[C@@]2(OC1)O[C@H]1C[C@H]3[C@@H]4CC[C@@H]5C[C@@H](O)CC[C@]5(C)[C@H]4CC[C@]3(C)[C@H]1[C@@H]2C | 10.8% (inactive)
O=C(O)CCCNC(=O)c1cccnc1 | 23.7% (inactive)
CN=C(NC)NCc1ccc(OC)cc1 | 0.956% (inactive)
COc1ccc(-c2cc(=O)c3c(O)cc(OC)c(OC)c3o2)c(OC)c1 | 12.5% (inactive)
O=C1C(=O)N(Cc2ccc(Cl)c(Cl)c2)c2ccccc21 | 25.2% (inactive) and 12.2% (inactive)
CC(C)C1C2CCC(C2)C1N (stereo unspecified) | -31.8% (inactive)
COc1cnc(-n2cnc(C)n2)c2[nH]cc(C(=O)C(=O)N3CCN(C(=O)c4ccccc4)CC3)c12 | 22.1% (inactive)
CCN(CC)CC(=O)Oc1ccc(NC(C)=O)cc1 | 7.5% (inactive)
COc1ccc(-c2cnc3c(-c4cccc5ncccc45)cnn3c2)cc1 | 2.75% (inactive)
C[C@H](Oc1ccc(S(C)(=O)=O)cc1C(=O)N1CCN(c2ncc(C(F)(F)F)cc2F)CC1)C(F)(F)F | -27.8% (inactive)
COc1ccccc1N1CCN(CC2CN3C(=O)N(C)c4ccccc4C3=N2)CC1 (stereo unspecified) | 1.95% (inactive)
N[C@H](Cc1cnc[nH]1)C(=O)O | 2.37% (inactive)
CCOC(=O)C1=C(N)Oc2ccc(Br)cc2[C@H]1[C@H](C#N)C(=O)OCC | -65.8% (inactive)
COCCOc1ccc2c(c1)ncn2-c1ccc2cccc(N3CCC(N)CC3)c2n1 | -89.9% (active)
COc1cccc(NC(=O)/C=C/c2ccc(Cl)cc2)c1 | 290% (inactive) and 329% (inactive)

Compound | activity change, negative = inhibition
O=C(O)C(=O)Nc1cccc(-c2nn[nH]n2)c1 | 5.48% (inactive)
O=C(/C=C/c1cccc(S(=O)(=O)Nc2ccccc2)c1)NO | -80.9% (active)
OCCOCCN1CCN(C(c2ccccc2)c2ccc(Cl)cc2)CC1 (stereo unspecified) | -71.5% (active)
O=C(CC(c1ccccc1)c1ccccc1)N1CCN(C(c2ccccc2)c2ccccc2)CC1 | 61.6% (inactive)
CC(C)C(N)=O | 7.84% (inactive)
CCC(CC)(NC(=O)C(C)C)C(=O)N[C@@H](CCCN=C(N)N)C(=O)NC1(C(=O)NC(c2ccc(F)cc2)c2ccc(F)cc2)CCCC1 | 12.8% (inactive)
CC(C)Oc1ccc(-c2cnc3c(-c4ccnc5ccccc45)cnn3c2)cc1 | -49.1% (inactive)
Cc1onc(-c2ccccc2)c1C(=O)N[C@@H]1C(=O)N2[C@@H](C(=O)O)C(C)(C)S[C@@H]12 | 3.42% (inactive)
COc1ccc(Cc2nccc3cc(OC)c(OC)cc23)cc1OC | -2.52% (inactive) and -6.18% (inactive)
C[C@@H](NCCCc1cccc(C(F)(F)F)c1)c1cccc2ccccc12 | 58.2% (inactive)
Oc1cc(O)c2c(c1)O[C@H](c1ccc(O)c(O)c1)[C@H](O)[C@H]2c1c(O)cc(O)c2c1O[C@H](c1ccc(O)c(O)c1)[C@@H](O)C2 | -71.6% (active)
CNC(=O)[C@H](Cc1ccccc1)NC(=O)[C@H](CC(C)C)[C@H](CSc1cccs1)C(=O)NO | -1.31% (inactive) and 10.6% (inactive)
COc1cc2c(cc1OC)C1Cc3ccc(OC)c(OC)c3CN1CC2 (stereo unspecified) | 8.53% (inactive)
COc1cc(-c2ccc(=O)[nH]n2)ccc1OC(F)F | -98.8% (active) and -89.5% (active)
COc1ccc(NC(=O)c2ccc(-c3ccc(-c4noc(C)n4)cc3C)cc2)cc1OCCN(C)C | -53.8% (inactive) and -87.8% (active)
O=C(O)c1cc(N=Nc2ccc(O)c(C(=O)O)c2)ccc1O | 7.94% (inactive)
COc1cc(OC)c(-c2c(OC)cc(OC)cc2OC)c(OC)c1 | -0.897% (inactive)
O=C(O)c1ccccc1O | 10.4% (inactive) and 3.39% (inactive)
CCN(CC)CCNC(=O)c1ccc(I)cc1 | 11.1% (inactive)
Nc1ncnc2c1ncn2[C@H]1CC[C@@H](CO)O1 | 1.09% (inactive)
CCOCc1nc2c(N)nc3ccccc3c2n1CC(C)(C)O | 18.1% (inactive)
COC(=O)C1=C(C)NC(C)=C(C(=O)OCCCN2CCC(c3ccccc3)(c3ccccc3)CC2)[C@@H]1c1cccc([N+](=O)[O-])c1 | -76.4% (active) and -90.4% (active)
O=S(=O)(O)c1cc(I)c(O)c2ncccc12 | 9.1% (inactive) and 15.9% (inactive)
Cc1ccc(-c2csc(NC(=O)c3ccccc3)n2)c(C)c1 | 73.8% (inactive)
CCCOc1ccc(Br)cc1-c1cc(-c2ccc(Cl)cc2)[nH]c1-c1ccncc1 | -7.79% (inactive)
C=CC(=O)Nc1ccc(Cl)cc1 | 16.9% (inactive)

Compound | activity change, negative = inhibition
O=C(O)CCNC(=O)c1ccc(N=Nc2ccc(O)c(C(=O)O)c2)cc1 | 22.4% (inactive)
CCOC(=O)C(CCc1ccccc1)NC1CCc2ccccc2N(CC(=O)O)C1=O (stereo unspecified) | 3.98% (inactive)
CC(=O)OCC(=O)[C@@]1(O)CCC2C3C[C@H](C)C4=CC(=O)C=CC4(C)C3[C@@H](O)CC21C (stereo partly specified) | -6.72% (inactive)
O=C1[C@@H]2[C@H]3CC[C@H](C3)[C@@H]2C(=O)N1CCCCN1CCN(c2ncccn2)CC1 | 8.23% (inactive)
Oc1c(I)cc(I)c2cccnc12 | -8.85% (inactive) and -77.3% (active)
Nc1nc(Nc2ccccc2)nc2c1ncn2C1OC(CO)C(O)C1O (stereo unspecified) | 3.98% (inactive)
CC[C@]1(O)CC2CN(CCc3c([nH]c4ccccc34)[C@@](C(=O)OC)(c3cc4c(cc3OC)N(C=O)[C@H]3[C@@](O)(C(=O)OC)[C@H](OC(C)=O)[C@]5(CC)C=CCN6CC[C@]43[C@@H]65)C2)C1 (stereo partly specified) | -76.5% (active)
CC(C)Oc1ccc2c(=O)cc(-c3ccccc3)oc2c1 | 458% (inactive)
NCCCC(N)(C(=O)O)C(F)F (stereo unspecified) | 7.14% (inactive)
CC1CC2C3CC(F)C4=CC(=O)C=CC4(C)C3(F)C(O)CC2(C)C1(CC(=O)CO)C(=O)SCF (stereo unspecified) | -4.39% (inactive)
COc1ccc2cc1Oc1cc3c(cc1OC)CC[N+](C)(C)[C@H]3Cc1ccc(cc1)Oc1c(OC)c(OC)cc3c1[C@@H](C2)[N+](C)(C)CC3 | 18.6% (inactive)
Cc1cc(NC(=O)Nc2ccc(N(C)C)cc2)c2cc(F)cc(F)c2n1 | 31.3% (inactive)
CC1C(=O)C(=O)[C@@H]2O[C@@H]2C1=O (stereo partly specified) | 7.42% (inactive)
CCCCn1c(=O)c2[nH]c(C34CC5CC(CC3C5)C4)nc2n(CCCO)c1=O | 12% (inactive) and -13.1% (inactive)
CC(C)C(NS(=O)(=O)c1ccc(-c2ccc(Br)cc2)cc1)C(=O)O (stereo unspecified) | 9.87% (inactive)
[O-][NH2+]c1ccc(O)c2ncccc12 | -71.9% (active) and -84.8% (active)
CCN1CCCC(OC(=O)C(c2ccccc2)c2ccccc2)C1 (stereo unspecified) | 9.52% (inactive) and 11.2% (inactive)
CC(C)n1nc(-c2cc3cc(O)ccc3[nH]2)c2c(N)ncnc21 | -50.4% (inactive)
O=C(Nc1ccc([N+](=O)[O-])cc1O)Nc1ccccc1Br | -48.5% (inactive) and -4.88% (inactive)
CC[C@]12CCCN3CCc4c(n(c5ccccc45)[C@](O)(C(=O)OC)C1)[C@@H]32 | 8.44% (inactive) and 5.97% (inactive)
Cc1[nH]c(/C=C2\C(=O)Nc3ccccc32)c(C)c1CCC(=O)O | 7.07% (inactive)
O[C@H]([C@H](O)[C@@H]1CO1)[C@H]1CO1 | 5.39% (inactive)
N[C@@H]1CN(c2c(F)cc3c(=O)c(C(=O)O)cn([C@@H]4C[C@@H]4F)c3c2Cl)CC12CC2 | -6.27% (inactive)
CC[C@H](CC#N)OC(=O)N[C@@H](C)c1cccc(NC(=O)Nc2ccc(-c3cnco3)c(OC)c2)c1 | -82% (active)
